# Values joined by “and” are separate entries in the source; they are usually repeats but may differ in a detail not shown here. Identical values can stand only once. Results filed as inconclusive are left out. For part of these data: Results with a measured potency or affinity are listed apart. Active and inactive are the calls of the source. Rule as the data show it, unless noted: active = parasite load remaining mostly below about 12% (no sharp cut-off); inactive = mostly above about 10%.
# Experiments:
# [1] = polyglutamine-triggered caspase-3 activation inhibitors, cell-based (AID 1583); conditions: polyglutamine-induced caspase-3 activation, cell assay; stronger effect = higher value;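 tested at 10 µM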
# [2] = suppressors of polyQ aggregation in yeast, 75Q-TubU reporter (AID 1593); conditions: Yeast 75Q polyglutamine aggregation reporter
# [3] = protection of motor neurons from glutamate death, cell-based, TUNEL DNA degradation staining, MNGlu (AID 1594; call rule not given here); conditions: glutamate-induced death, at 1 µM, stronger effect = higher value
# [4] = rescue of polyQ-huntingtin neuronal dysfunction in worms, whole organism, C. elegans mechanosensory neurons, N-terminal huntingtin (AID 1599); conditions: touch response, stronger effect = higher value
# [5] = inhibitors of mitochondrial cytochrome c release, biochemical, purified mitochondria (AID 1603); conditions: stronger effect = lower value;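 also: mouse liver mitochondria challenged with calcium chloride; signal normalized to the plate average as 100%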
# [6] = inhibitors of polyQ protein aggregation (AID 1604); conditions: polyglutamine-induced protein aggregation inhibition assay; stronger effect = higher value; tested at 2.5 µM
# [7] = enhancers of glutamate uptake in motor neurons, MN-1 cell line (AID 1612); conditions: MN-1 motor neuron cells, stronger effect = higher value;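 also: tested at 1 µM final; 0% = mean of DMSO vehicle wells on each plate; positive means more glutamate uptake than control and negative means less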
# [8] = reducers of polyQ inclusions in PC12 cells, cell-based, NGF-treated PC12, GFPQ80 (AID 1614); conditions: PC12 NGF-treated GFP-polyQ80 inclusion reduction;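 also: lower means fewer inclusions and 0 means no inclusions at all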
# [9] = suppressors of polyglutamine aggregation in yeast, 75Q-TubH (AID 1616); conditions: S. cerevisiae 75Q-TubH polyglutamine aggregation suppression; stronger effect = higher value
# [10] = liver-stage malaria parasite growth inhibition, primary screen, cell-based, HepG2, luciferase luminescence, HepG2 viability (AID 624349);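 also: 100% = mean of DMSO negative control wells on the same plate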; conditions: P. berghei liver stage in HepG2, luciferase luminescence, concentration not given here; parasite load remaining: stronger effect = lower value; viability: measured here: HepG2 viability without parasites
# [11] = differential killing of epithelial or mesenchymal cells, primary screen, imaging, PC-3E GFP, TEM4-18 mCherry, co-culture (AID 1345086;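 active = compounds killing one labelled cell type while sparing the other, by normalised counts and ratio limits, not self-fluorescent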;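 as to all read-outs here: cells exposed to compound for 72 h before imaging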;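 as to red/green cell ratio (normalised): normalised mesenchymal count divided by normalised epithelial count so high means epithelial killing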); conditions: imaging cell counts, at 1 µM; for red/green cell ratio (normalised): actives lie on both sides, counts scaled to control wells, 1 = unselective
# [12] = sensitizers of A549 cells to miR-34 induction, primary screen, imaging, A549 dox-inducible miR-34, nuclei and caspase counts (AID 1347080;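 active = compounds whose cell count with miR-34 switched on is under 0.7 times the count with it off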); conditions: A549 miR-34 inducible, Hoechst nuclei count, 48 h
# [13] = molecular target: NAD(+) hydrolase SARM1 (Homo sapiens) (UniProt Q6SZW1); assay: SARM1 TIR NADase inhibitors, cell lysate, NAD-Glo luminescence (AID 1508614;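 active = compound whose remaining NAD level is above about 45 nM, limit read from the data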;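 also: higher remaining NAD means stronger inhibition of SARM1 NADase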); conditions: SAM-TIR HEK293T lysate NADase, at 1 µM, stronger effect = higher value
# Chain of NAD(+) hydrolase SARM1 (Homo sapiens) (Q6SZW1 whole entry, looked up, the tested form may be a part): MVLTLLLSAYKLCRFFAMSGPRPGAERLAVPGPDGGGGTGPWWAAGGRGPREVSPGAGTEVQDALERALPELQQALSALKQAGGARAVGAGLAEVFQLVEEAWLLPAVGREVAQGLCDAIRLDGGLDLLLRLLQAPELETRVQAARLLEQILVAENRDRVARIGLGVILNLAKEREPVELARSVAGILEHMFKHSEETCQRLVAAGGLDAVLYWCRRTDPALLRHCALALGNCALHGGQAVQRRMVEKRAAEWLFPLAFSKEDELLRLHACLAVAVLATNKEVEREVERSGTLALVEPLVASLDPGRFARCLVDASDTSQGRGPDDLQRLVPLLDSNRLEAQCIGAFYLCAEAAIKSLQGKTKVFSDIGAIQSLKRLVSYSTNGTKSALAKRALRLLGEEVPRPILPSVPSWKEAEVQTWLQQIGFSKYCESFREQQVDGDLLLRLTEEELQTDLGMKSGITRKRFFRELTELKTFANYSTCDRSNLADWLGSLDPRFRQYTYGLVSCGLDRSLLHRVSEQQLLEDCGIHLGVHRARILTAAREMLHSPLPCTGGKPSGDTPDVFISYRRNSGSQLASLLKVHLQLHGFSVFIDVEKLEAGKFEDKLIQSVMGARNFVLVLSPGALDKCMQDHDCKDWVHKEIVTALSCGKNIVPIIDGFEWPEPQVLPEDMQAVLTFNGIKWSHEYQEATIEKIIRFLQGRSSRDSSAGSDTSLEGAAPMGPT
# [14] = molecular target: Mitogen-activated protein kinase 7 (Homo sapiens) (UniProt Q13164); assay: ERK5 transactivation activators in reporter cells, primary screen, cell-based, HTS (AID 1508626;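 active = luciferase signal above three times the same-plate solvent-only control wells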;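 also: luciferase driven by Gal4-ERK5 fusion binding five Gal4 sites before minimal TATA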); conditions: HeLa Gal4-ERK5 transactivation, 18 h, at 5 µM, stronger effect = higher value
# Chain of Mitogen-activated protein kinase 7 (Homo sapiens) (Q13164 whole entry, looked up, the tested form may be a part): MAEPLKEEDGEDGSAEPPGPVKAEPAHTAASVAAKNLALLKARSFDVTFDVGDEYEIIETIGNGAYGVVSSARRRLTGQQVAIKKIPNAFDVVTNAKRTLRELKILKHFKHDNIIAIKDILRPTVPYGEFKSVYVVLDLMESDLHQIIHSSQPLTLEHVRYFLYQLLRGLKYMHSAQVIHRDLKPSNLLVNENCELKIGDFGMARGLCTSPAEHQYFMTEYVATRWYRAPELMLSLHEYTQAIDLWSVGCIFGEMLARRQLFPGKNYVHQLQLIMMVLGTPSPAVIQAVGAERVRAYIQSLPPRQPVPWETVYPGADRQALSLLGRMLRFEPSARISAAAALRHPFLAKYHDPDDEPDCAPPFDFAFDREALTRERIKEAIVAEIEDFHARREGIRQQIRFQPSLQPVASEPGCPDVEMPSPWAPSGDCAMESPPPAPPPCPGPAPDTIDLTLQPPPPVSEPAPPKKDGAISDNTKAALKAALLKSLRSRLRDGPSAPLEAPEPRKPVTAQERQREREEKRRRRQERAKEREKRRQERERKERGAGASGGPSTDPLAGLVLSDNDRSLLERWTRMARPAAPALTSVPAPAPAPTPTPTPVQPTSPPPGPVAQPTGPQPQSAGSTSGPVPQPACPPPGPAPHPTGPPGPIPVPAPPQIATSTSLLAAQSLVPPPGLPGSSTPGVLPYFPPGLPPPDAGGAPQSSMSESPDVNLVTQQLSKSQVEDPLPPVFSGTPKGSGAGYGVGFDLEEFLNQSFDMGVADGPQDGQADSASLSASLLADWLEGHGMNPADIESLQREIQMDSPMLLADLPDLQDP
# [15] = protection against mutant huntingtin cytotoxicity, PC12 cells, LDH release (AID 1610); conditions: PC12 mutant huntingtin toxicity, final LDH at 4 uM, stronger effect = lower value
# [16] = hESC survival regulators, cell-based (AID 493140; call rule not given here;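 also: cells exposed to compounds for four days before counting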); conditions: human embryonic stem cell survival screen; stronger effect = higher value
# [17] = measured here: epithelial PC-3E GFP cell survival
# [18] = measured here: mesenchymal TEM4-18 mCherry cell survival
# [19] = stronger effect = lower value, cell number ratio, induced over uninduced
# [20] = measured here: relative caspase fold change +Dox/-Dox
# [21] = measured here: total cells with miR-34 induction, stronger effect = lower value
# [22] = measured here: total cells without miR-34 induction
structure (smiles),measurement,setting,value
C[C@]12C=CC(=O)C=C1CCC1C2[C@@H](O)C[C@@]2(C)C1CC[C@]2(O)C(=O)CO (stereo partly specified),inhibition,[1],12%
same,score,[2],1.21
same,protection,[3],55% (active)
same,rescue above control,[4],1.9
same,cytochrome c release ratio,[5],1.29
same,inhibition of aggregation,[6],70.5%
same,glutamate uptake change,[7],9.97%
same,inclusion score,[8],2
same,aggregation suppression score,[9],1.27
same,parasite load remaining,[10],115% (inactive) and 54.5% (inactive)
same,viability,[10],73.3% and 82.9%
same,red/green cell ratio (normalised),[11],1.37 (inactive)
same,normalised cell number,[11]; [17],1.03
same,normalised cell number,[11]; [18],1.41
same,fold change,[12]; [19],0.848 (inactive)
same,fold change,[12]; [20],2.13
same,cell count,[12]; [21],6630
same,cell count,[12]; [22],7820
C[C@]12CCC(=O)C=C1CCC1C2[C@@H](O)C[C@@]2(C)C1CC[C@]2(O)C(=O)CO (stereo partly specified),inhibition,[1],5.24%
same,score,[2],1.39
same,rescue above control,[4],-4.34
same,cytochrome c release ratio,[5],1.36
same,inhibition of aggregation,[6],63.4%
same,glutamate uptake change,[7],10.6%
same,inclusion score,[8],2
same,aggregation suppression score,[9],1.61
same,parasite load remaining,[10],94% (inactive)
same,viability,[10],99.2%
same,red/green cell ratio (normalised),[11],1.04 (inactive)
same,normalised cell number,[11]; [17],1.28
same,normalised cell number,[11]; [18],1.34
same,fold change,[12]; [19],0.949 (inactive)
same,fold change,[12]; [20],3.13
same,cell count,[12]; [21],7100
same,cell count,[12]; [22],7490
FC(F)(F)COCC(F)(F)F,parasite load remaining,[10],45.8% (inactive)
same,viability,[10],107%
same,red/green cell ratio (normalised),[11],0.7 (inactive)
same,normalised cell number,[11]; [17],1.25
same,normalised cell number,[11]; [18],0.88
same,fold change,[12]; [19],0.879 (inactive)
same,fold change,[12]; [20],0.825
same,cell count,[12]; [21],10400
same,cell count,[12]; [22],11900
same,remaining NAD,[13],10 nM (inactive)
same,luciferase signal,[14],60 AU (inactive)
CC(C)CC1C(=O)N2CCC[C@H]2C2(O)O[C@](NC(=O)C3C=C4c5cccc6[nH]c(Br)c(c56)C[C@H]4N(C)C3)(C(C)C)C(=O)N12 (stereo partly specified),inhibition,[1],2.51%
same,score,[2],1.5
same,rescue above control,[4],6.29
same,cytochrome c release ratio,[5],4.55
same,inhibition of aggregation,[6],72.4%
same,normalised LDH release,[15],0.995
same,glutamate uptake change,[7],-22%
same,inclusion score,[8],2.5
same,aggregation suppression score,[9],1.46
same,parasite load remaining,[10],49.3% (inactive) and 20% (inactive)
same,viability,[10],70.8% and 87%
same,red/green cell ratio (normalised),[11],1.32 (inactive)
same,normalised cell number,[11]; [17],0.91
same,normalised cell number,[11]; [18],1.21
same,fold change,[12]; [19],0.852 (inactive)
same,fold change,[12]; [20],1.96
same,cell count,[12]; [21],9430
same,cell count,[12]; [22],11100
CC1(C)C(C=C(Cl)Cl)C1C(=O)OCc1cccc(Oc2ccccc2)c1 (stereo unspecified),red/green cell ratio (normalised),[11],0.81 (inactive)
same,normalised cell number,[11]; [17],1.23
same,normalised cell number,[11]; [18],1
same,fold change,[12]; [19],0.928 (inactive)
same,fold change,[12]; [20],0.968
same,cell count,[12]; [21],8290
same,cell count,[12]; [22],8930
same,remaining NAD,[13],10 nM (inactive)
N[C@@H]1[C@@H](O)[C@H](O)[C@@H](CO)O[C@H]1O,inhibition,[1],-15.7%
same,score,[2],0.98
same,rescue above control,[4],5.73
same,cytochrome c release ratio,[5],0.85
same,inhibition of aggregation,[6],66.7%
same,glutamate uptake change,[7],9.21%
same,inclusion score,[8],2
same,aggregation suppression score,[9],1.04
same,parasite load remaining,[10],80.5% (inactive) and 72% (inactive)
same,viability,[10],75.2% and 93.7%
same,red/green cell ratio (normalised),[11],1.04 (inactive)
same,normalised cell number,[11]; [17],1.08
same,normalised cell number,[11]; [18],1.12
same,fold change,[12]; [19],0.914 (inactive)
same,fold change,[12]; [20],0.981
same,cell count,[12]; [21],11500
same,cell count,[12]; [22],12600
OC[C@H]1O[C@H](O[C@]2(CCl)O[C@H](CCl)[C@@H](O)[C@@H]2O)[C@H](O)[C@@H](O)[C@H]1Cl,parasite load remaining,[10],60.8% (inactive)
same,viability,[10],98.6%
same,red/green cell ratio (normalised),[11],0.96 (inactive)
same,normalised cell number,[11]; [17],1.1
same,normalised cell number,[11]; [18],1.05
same,fold change,[12]; [19],0.909 (inactive)
same,fold change,[12]; [20],4.93
same,cell count,[12]; [21],12300
same,cell count,[12]; [22],13500
same,remaining NAD,[13],10 nM (inactive)
same,luciferase signal,[14],68 AU (inactive)
FC(F)(F)C(Cl)Br (stereo unspecified),parasite load remaining,[10],24% (inactive)
same,viability,[10],94.8%
same,red/green cell ratio (normalised),[11],0.84 (inactive)
same,normalised cell number,[11]; [17],1.13
same,normalised cell number,[11]; [18],0.95
same,fold change,[12]; [19],0.974 (inactive)
same,fold change,[12]; [20],2.12
same,cell count,[12]; [21],12500
same,cell count,[12]; [22],12900
same,remaining NAD,[13],10 nM (inactive)
same,luciferase signal,[14],40 AU (inactive)
Nc1ccc(S(=O)(=O)[O-])cc1.Nc1ccc(S(=O)(=O)[O-])cc1.[Zn+2],parasite load remaining,[10],34.7% (inactive)
same,viability,[10],93.6%
same,red/green cell ratio (normalised),[11],0.95 (inactive)
same,normalised cell number,[11]; [17],1.26
same,normalised cell number,[11]; [18],1.2
same,fold change,[12]; [19],0.91 (inactive)
same,fold change,[12]; [20],2.98
same,cell count,[12]; [21],11500
same,cell count,[12]; [22],12600
same,luciferase signal,[14],56 AU (inactive)
COc1cc(/C=C/C(=O)N2CCC=CC2=O)cc(OC)c1OC,survival,[16],0.417 (inactive)
same,parasite load remaining,[10],-9.42% (inactive) and 36.9% (inactive)
same,viability,[10],36.5% and 76.3%
same,red/green cell ratio (normalised),[11],1.8 (active)
same,normalised cell number,[11]; [17],0.39
same,normalised cell number,[11]; [18],0.7
same,fold change,[12]; [19],0.965 (inactive)
same,fold change,[12]; [20],1.26
same,cell count,[12]; [21],3400
same,cell count,[12]; [22],3530
same,luciferase signal,[14],460 AU (active)
O=C1/C(=C/c2cccs2)CCC/C1=C\c1cccs1,red/green cell ratio (normalised),[11],1 (inactive)
same,normalised cell number,[11]; [17],0.96
same,normalised cell number,[11]; [18],0.97
same,fold change,[12]; [19],0.964 (inactive)
same,fold change,[12]; [20],1.06
same,cell count,[12]; [21],7510
same,cell count,[12]; [22],7800
same,remaining NAD,[13],10 nM (inactive)
C[C@H](N[C@@H](CCc1ccccc1)C(=O)O)C(=O)N1Cc2ccccc2C[C@H]1C(=O)O,red/green cell ratio (normalised),[11],0.82 (inactive)
same,normalised cell number,[11]; [17],1.1
same,normalised cell number,[11]; [18],0.91
same,fold change,[12]; [19],0.868 (inactive)
same,fold change,[12]; [20],0.983
same,cell count,[12]; [21],8350
same,cell count,[12]; [22],9630
same,remaining NAD,[13],10 nM (inactive)
CN1C2CC(OC(=O)[C@H](CO)c3ccccc3)C[C@H]1[C@H]1OC21 (stereo partly specified),inhibition,[1],15.1%
same,score,[2],1.26
same,rescue above control,[4],6.9
same,cytochrome c release ratio,[5],1.03
same,inhibition of aggregation,[6],58.7%
same,glutamate uptake change,[7],1.71%
same,inclusion score,[8],2
same,aggregation suppression score,[9],1.18
same,parasite load remaining,[10],98.3% (inactive) and 40.5% (inactive)
same,viability,[10],76.7% and 88.6%
same,red/green cell ratio (normalised),[11],0.76 (inactive)
same,normalised cell number,[11]; [17],1.11
same,normalised cell number,[11]; [18],0.84
same,fold change,[12]; [19],0.977 (inactive)
same,fold change,[12]; [20],3.37
same,cell count,[12]; [21],11400
same,cell count,[12]; [22],11600
CC(C)(CO)C(O)C(=O)NCCCO (stereo unspecified),parasite load remaining,[10],56.4% (inactive)
same,viability,[10],105%
same,red/green cell ratio (normalised),[11],1.08 (inactive) and 0.9 (inactive)
same,normalised cell number,[11]; [17],1.14 and 1.02
same,normalised cell number,[11]; [18],1.23 and 0.92
same,fold change,[12]; [19],0.911 (inactive)
same,fold change,[12]; [20],4.72
same,cell count,[12]; [21],11800
same,cell count,[12]; [22],13000
same,luciferase signal,[14],68 AU (inactive)
CC(=O)Nc1ccc(S(=O)(=O)c2ccc(NC(C)=O)cc2)cc1,parasite load remaining,[10],52.4% (inactive)
same,viability,[10],147%
same,red/green cell ratio (normalised),[11],0.78 (inactive)
same,normalised cell number,[11]; [17],1.22
same,normalised cell number,[11]; [18],0.95
same,fold change,[12]; [19],0.909 (inactive)
same,fold change,[12]; [20],4.36
same,cell count,[12]; [21],10600
same,cell count,[12]; [22],11700
same,remaining NAD,[13],25 nM (inactive)
same,luciferase signal,[14],44 AU (inactive)
